The panel holds about 83,000 compounds, 20% with a hit somewhere; the sample as a whole holds those more often.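 Values shown are percent growth following 48 h exposure of cells in 96-well plates to a single concentration of compound; below 10 was considered active.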 Activity calls are given as the source filed them.
Tests used:
Test in all cases: NCI-60 one-dose screen, 48 h (100 = growth as untreated, 0 = no growth, -100 = all killed)
Details in all cases: 10 µM unless noted
HCT-15 colon = test system: HCT-15 colon
HT29 colon = test system: HT29 colon
SNB-19 CNS = test system: SNB-19 CNS
U251 CNS = test system: U251 CNS
PC-3 prostate = test system: PC-3 prostate
SK-MEL-5 melanoma = test system: SK-MEL-5 melanoma
UACC-62 melanoma = test system: UACC-62 melanoma
LOX IMVI melanoma = test system: LOX IMVI melanoma
SK-MEL-28 melanoma = test system: SK-MEL-28 melanoma

Measured: growth

CC(C)(C)OC(=O)Nc1ccc(-c2cccc(Oc3ccc4nnc(Cl)n4n3)c2)cc1
inactive: HCT-15 colon 65% | HT29 colon 84.7% | SNB-19 CNS 94.9% | U251 CNS 91.2% | PC-3 prostate 51.1% | SK-MEL-5 melanoma 19.5% | UACC-62 melanoma 63.6% | LOX IMVI melanoma 82.9% | SK-MEL-28 melanoma 96.9%

CN1CCN(Cc2ccc(NC(=O)c3cncc(C#Cc4cnc5ccc(OC6CCOCC6)nn45)c3)cc2C(F)(F)F)CC1
active: HCT-15 colon -66.4% | HT29 colon -68% | SNB-19 CNS -84% | U251 CNS -82.8% | PC-3 prostate -49.7% | SK-MEL-5 melanoma -95.6% | UACC-62 melanoma -70.5% | LOX IMVI melanoma -93% | SK-MEL-28 melanoma -82.5%

CCN(CC)c1ccc(/C=N/NC(=O)c2ccc(NS(C)(=O)=O)cc2)c(O)c1
active: SK-MEL-5 melanoma 0.13% | UACC-62 melanoma 0.285% | LOX IMVI melanoma 0.336%
inactive: HCT-15 colon 20.1% | HT29 colon 27.4% | SNB-19 CNS 34.7% | U251 CNS 23.8% | PC-3 prostate 31.7% | SK-MEL-28 melanoma 23%

CCCCCC[n+]1ccc(SCC(=O)n2ccc3ccccc32)c2ccccc21
inactive: HCT-15 colon 94.3% | HT29 colon 84% | SNB-19 CNS 86.8% | U251 CNS 94.4% | PC-3 prostate 83.7% | SK-MEL-5 melanoma 88.7% | UACC-62 melanoma 73.3% | LOX IMVI melanoma 91.5% | SK-MEL-28 melanoma 106%

O=C1C(SCc2ccccc2)=C(Cl)CN1c1ccccc1
inactive: HCT-15 colon 95.8% | HT29 colon 106% | SNB-19 CNS 96.2% | U251 CNS 101% | PC-3 prostate 109% | SK-MEL-5 melanoma 99.4% | UACC-62 melanoma 93.1% | LOX IMVI melanoma 42.8% | SK-MEL-28 melanoma 98.9%

CC1=C(C)C(=O)C(Nc2ccc3c(c2)OCO3)=C(Br)C1=O
inactive: HCT-15 colon 101% | HT29 colon 109% | SNB-19 CNS 93.8% | U251 CNS 103% | PC-3 prostate 86% | SK-MEL-5 melanoma 90.2% | UACC-62 melanoma 87.4% | LOX IMVI melanoma 77.2% | SK-MEL-28 melanoma 110%

COC(=O)c1ccc(NC2=C(Cl)C(=O)c3nc(C)ccc3C2=O)cc1
inactive: HCT-15 colon 22.7% | HT29 colon 90.5% | SNB-19 CNS 61.9% | U251 CNS 46.9% | PC-3 prostate 57.3% | SK-MEL-5 melanoma 68.4% | UACC-62 melanoma 68.5% | LOX IMVI melanoma 45.1% | SK-MEL-28 melanoma 75.4%

CN1CCN(Cc2ccc(NC(=O)c3cncc(C#Cc4cnc(N)nc4)c3)cc2C(F)(F)F)CC1
active: UACC-62 melanoma -0.0134% | LOX IMVI melanoma 4.32% | SK-MEL-28 melanoma 2.04%
inactive: HCT-15 colon 17.2% | HT29 colon 14.3% | SNB-19 CNS 57.4% | U251 CNS 30.3% | PC-3 prostate 35.1% | SK-MEL-5 melanoma 38%

C/C(=C(/C)C1CC1CCNC1CCC(NC(=O)OC(C)(C)C)CC1)c1ccccc1 (centres undefined)
inactive: HCT-15 colon 42.6% | HT29 colon 11.9% | SNB-19 CNS 91.3% | U251 CNS 61.3% | PC-3 prostate 63.8% | SK-MEL-5 melanoma 45.7% | UACC-62 melanoma 83.1% | LOX IMVI melanoma 10.2% | SK-MEL-28 melanoma 35.5%

NC(=S)n1c(=O)n(-c2cccc(C(F)(F)F)c2)c(=O)c2cc(-c3ccc(F)cc3F)ccc21
inactive: HT29 colon 37.4% | SNB-19 CNS 15.6% | SK-MEL-28 melanoma 23%
active: HCT-15 colon 9.27% | U251 CNS 9.68% | PC-3 prostate 0.986% | SK-MEL-5 melanoma -57.3% | UACC-62 melanoma -3.3% | LOX IMVI melanoma -46.5%

O=C(/C=C/Nc1ccc(S(=O)(=O)Nc2ncccn2)cc1)c1ccc(N=Cc2c(O)[nH]c3ccccc23)cc1
inactive: HCT-15 colon 104% | HT29 colon 106% | SNB-19 CNS 112% | U251 CNS 103% | PC-3 prostate 101% | SK-MEL-5 melanoma 98.1% | UACC-62 melanoma 108% | LOX IMVI melanoma 102% | SK-MEL-28 melanoma 118%

Source: PubChem BioAssay (NCI)
